Assay [1] can be described thus: qHTS for Inhibitors of the Functional Ribonucleoprotein Complex (vRNP) of Lassa (LASV) Arenavirus: Viability assay - alamar blue signal for LASV Primary Screen (AID 1347083; calls by dose curve; tested in HEK293 reporter line; note: nearly all actives have a fitted effect of over 80% in size; note: potency is the fitted concentration of half-maximal effect).
Assay [2] in a line: qHTS for Inhibitors of the Functional Ribonucleoprotein Complex (vRNP) of Lymphocytic Choriomeningitis Arenaviruses (LCMV): Viability assay - alamar blue signal for LCMV Primary Screen (AID 1347085; calls by dose curve; tested in HEK293 reporter line; note: nearly all actives have a fitted effect of over 80% in size; note: potency is the fitted concentration of half-maximal effect).
Assay [3] is described as follows: Confirmatory qHTS for VERO E6 Cytotoxicity Assay: Counterscreen for SARS-CoV-2 CPE Assay (AID 1508605). Note: nearly all actives have a fitted effect of over 60% in size. Note: potency is the fitted concentration of half-maximal effect.
Assay [4] in a line: Cytotoxicity counterscreen for inhibitors of SARS-CoV-2 cell entry (AID 1645845). Note: nearly all actives have a fitted effect of over 50% in size. Note: potency is the fitted concentration of half-maximal effect. Summed up:
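ATP-content luminescence (ATPLite 1step, 15 min RT) read after 48 h compound exposure of Expi293F cells stably expressing human ACE2; normalized to cells-only wells and media-only wells.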

Assay [5] can be described thus: Primary qHTS to identify inhibitors of SARS-CoV-2 cell entry (AID 1645846). Note: nearly all actives have a fitted effect of over 45% in size. Note: potency is the fitted concentration of half-maximal effect. The note with it: activity change, negative = inhibition: at 57.1 µM (top of the series) unless noted. Summed up:
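HEK293 cells stably expressing human ACE2, pre-treated 1 h with compound, then infected with MLV particles pseudotyped with Wuhan-Hu-1 spike (C-terminal 19-aa truncation). Luciferase luminescence after 48 h at 37 °C, normalised to spike PP and bald PP.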

Assay [6] in a line: Confirmatory qHTS for activators (rescue) of SARS-CoV-2 Cytopathic Effect (CPE) (AID 1508606). Note: 0% is about no effect; nearly all actives have a fitted effect of over 70% in size.
The nature of assay [7]: Inducers of the Endoplasmic Reticulum Stress Response (ERSR) in human glioma: Validation (AID 504836; active = well fitted curve in the direction sought with a large enough effect; note: 0% is about no effect). An outline of the steps: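 ERSR induction read as luciferase luminescence (Bright-Glo, 10 min at room temperature) in stably transfected human U87-MG glioma cells exposed to compounds for 16 h, using GRP78 as sensor.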
Assay [8] can be described thus: Primary qHTS for inhibitors of SARS-S pseudo-typed particle cell entry (AID 1479145). For activity change, negative = inhibition: % is set by controls: 0 for no effect and ±100 for the full control effect. Note: nearly all actives have a fitted effect of over 45% in size.
A short description of assay [9]: Primary qHTS for Huh7 cytotoxicity: counterscreen for inhibitors of MERS-S pseudotyped particle cell entry (AID 1479147). As to conditions: outcome: dose series up to 57.1 µM unless noted.
The nature of assay [10]: Primary qHTS for inhibitors of MERS-S pseudo-typed particle cell entry (AID 1479149). For activity change, negative = inhibition: % is set by controls: 0 for no effect and ±100 for the full control effect. Note: nearly all actives have a fitted effect of over 60% in size.
Assay [11] is described as follows: Primary qHTS for Vero E6 cytotoxicity: counterscreen for inhibitors of SARS-S pseudo-typed particle cell entry (AID 1479150). The note with it: outcome: dose series up to 57.1 µM unless noted.
The nature of assay [12]: Validation screen for inhibitors of Lassa infection (AID 463096). Note: % is set by controls: 0 for no effect and ±100 for the full control effect.

The structures appear in SMILES notation. Results filed as inconclusive are left out. Activity calls are given as the source filed them. Unless noted, calls come from the whole dose curve.

With `O=C(N[C@@H](c1ccccc1)[C@@H]1CCCCN1)c1cccc(C(F)(F)F)c1Cl`, the figures for the Potency in assay [1] and in [2] were 24.3 nM (active) and 8.6 nM (active), respectively. Moreover, the Potency result in [3] and in assay [4] was “inactive” each time.
`O=C(Nc1cn[nH]c1-c1nc2ccc(CN3CCOCC3)cc2[nH]1)NC1CC1`: the Potency in [1] is 7690 nM (active); in [2] it was 1930 nM (active); in assay [4], 15800 nM (active). Also, the activity change, negative = inhibition in assay [5] is -95.5%.
On to `Cc1cc(C(=O)NOCCO)c(Nc2ccc(I)cc2F)n(C)c1=O`, for which the Potency in assay [1] is 6850 nM (active); in [2], 863 nM (active). Further, in [4], the Potency result is “inactive”. In assay [5], the activity change, negative = inhibition was -17.4%.
As to `c1cncc(CN2CCC(n3ncc4c(N5CCOCC5)nc(-c5ccc6[nH]ccc6c5)nc43)CC2)c1`, the Potency in assay [1] is 1220 nM (active); in assay [2] it was 2430 nM (active); in assay [3] it was 2510 nM (active). Moreover, the Potency result in [6] was “inactive”.
As to `CC[n+]1c(/C=C/C=C2/N(C)c3ccccc3C2(C)C)sc2ccccc21`, the outcome in assay [7] was inactive. The Potency in [1] was 1580 nM (active); in [2], 708 nM (active).
For `COc1cc(C(=O)NC2CCN(C)CC2)ccc1Nc1ncc2c(n1)N(C1CCCC1)CCC(=O)N2C(C)C`, the values for the Potency in assay [1], in [2] and in [5] were 27300 nM (active), 15300 nM (active) and 31600 nM (active), respectively.
For the compound `O=C(CC12CC3CC(CC(C3)C1)C2)Nc1cccc2nc(NCCNCCO)ccc12`, the Potency is 21700 nM (active) in assay [1] and 24300 nM (active) in [2]. The Potency entry in assay [4] was “inactive”.
`CCN1CCCC1=O`: the Potency entry in assay [1], in assay [2], in assay [8], in assay [10], in [4] and in [5] was “inactive” throughout. Besides, the compound was called inactive in [9] and in assay [11].
For the compound `Cc1cc(C(C)Nc2ccccc2)c2nc(N3CCOCC3)cc(=O)n2c1` (stereo not given), the Potency was 1930 nM (active) in assay [1] and 544 nM (active) in [2]. In [4], the Potency entry is “inactive”.
Consider `COc1cc(/C=C(\C#N)C(=O)Nc2nnc(C(F)(F)F)s2)ccc1OCc1ccc(C(F)(F)F)cc1C(F)(F)F`, for which the outcome in [7] was inactive. For the same compound, the Potency entry in assay [1], in [2], in [4] and in assay [5] was “inactive” throughout.
For `CN1CCN2c3ccccc3Cc3ccccc3C2C1` (stereo not given), the Potency result in [12], in assay [1], in assay [2], in assay [10] and in assay [4] was “inactive” each time. The compound was called inactive in [7], in assay [9] and in assay [11].
As for `CC(=O)OCC(=O)[C@@]12OC(C)(C)O[C@@H]1C[C@H]1[C@@H]3C[C@H](F)C4=CC(=O)C=C[C@]4(C)[C@@]3(F)[C@@H](O)C[C@@]12C`, the Potency entry in assay [1], in assay [2], in assay [8], in assay [10], in assay [4] and in [5] was “inactive” in each case. Moreover, the outcome in assay [9] and in assay [11] was inactive.
Turning to `O=C(c1ccc(OCCCc2cnc[nH]2)cc1)C1CC1`, the result in assay [7] was inactive. Moreover, the Potency entry in assay [1] and in assay [2] was “inactive” each time.

(Values after PubChem BioAssay (NCATS).)
